Results filed as inconclusive are left out. The source made the active and inactive calls. Rule for the calls, unless noted: active = hit-call score of the fitted dose curve at least 0.9, where 1 is the maximum; inactive = score below 0.9.
Assays:
[1] = CCTE_Simmons_MITO_basal_resp_rate: CCTE's HepG2 Seahorse XF Respirometric Screening Assay at Basal Respiratory State, Simmons Lab (AID 2284001); settings: actives raise or lower the signal
Method in brief: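 HepG2 oxygen consumption on Seahorse XF96 after compound injection, 7 concentrations 125 nM–100 uM final, reads every 6 min over 72 min. Triplicate biological replicates; bidirectional fit vs DMSO; fenpyroximate and 2,4-dinitrophenol controls.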

[2] = CCTE_Simmons_MITO_max_resp_rate: CCTE's HepG2 Seahorse XF Respirometric Screening Assay at Maximal Respiratory State [uncoupled], Simmons Lab (AID 2284002); settings: actives raise or lower the signal
Method in brief: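 Read-out is oxygen consumption rate at maximal respiration, taken after FCCP uncoupling of compound-treated HepG2 cells. Seven final concentrations from 125 nM to 100 uM were tested, each in three biological replicates.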

[3] = CCTE_Simmons_MITO_inhib_resp_rate: CCTE's HepG2 Seahorse XF Respirometric Screening Assay at Inhibited Respiratory State [full ETC block], Simmons Lab (AID 2284006); settings: actives raise or lower the signal
Method in brief: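 Inhibited respiration was taken as HepG2 oxygen consumption after rotenone/antimycin A, which followed test-compound and FCCP injections. Chemicals were tested at seven final concentrations from 125 nM to 100 uM. Activity was fitted bidirectionally relative to DMSO.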

[4] = CCTE_Simmons_MITO_viability: CellTiter-Glo Viability Assessment for CCTE's HepG2 Seahorse XF Respirometric Screening Assay [post-hoc], Simmons Lab (AID 2284007; active = hit-call score of the fitted dose curve at least 0.9, where 1 is the maximum)
Method in brief: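 HepG2 cells; test chemical 7 conc. (125 nM–100 uM final) × 90 min; then luminescent ATP detection. DMSO vehicle. Positive control dichlone, 8 conc. from 10 nM to 100 uM final. Loss-of-signal endpoint.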

[5] = CCTE_Harrill_HTTr_Viability_MCF7: CCTE's 6-hour Cell Viability Assessment for the High-Throughput Transcriptomics (HTTr) Platform, in MCF-7 cells cultured in DMEM + 10% fetal bovine serum, Harrill Lab (AID 2284010)
Method in brief: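 Viability measured through PI dye exclusion by high-content imaging at 6 h post-dosing.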

[6] = CCTE_Harrill_HTTr_Apoptosis_MCF7: CCTE's 6-hour Apoptosis Assessment for the High-Throughput Transcriptomics (HTTr) Platform, in MCF-7 cells cultured in DMEM + 10% fetal bovine serum, Harrill Lab (AID 2284011)
Method in brief: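 MCF-7 (DMEM + 10% FBS), 384-well; 8-pt dilution series, 6 h chemical exposure; caspase-3/7 activation via CellEvent Caspase 3/7 Green, HCI; bidirectional fit vs DMSO.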

[7] = CCTE_Harrill_HTTr_CellCount_MCF7: CCTE's Cell Proliferation Assessment for the High-Throughput Transcriptomics (HTTr) Platform, Harrill Lab (AID 2284012; active = hit-call score of the fitted dose curve at least 0.9, where 1 is the maximum;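 note: count of Hoechst-stained nuclei per well by high-content imaging in MCF-7 cells; cells exposed to compound for six hours; intended direction is loss of nuclei count meaning fewer cells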)
Method in brief: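 Nuclei counting (Hoechst, high content imaging) in MCF-7 after a 6 h treatment at eight concentrations. Activity fitted bidirectionally, DMSO as negative control.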

[8] = CCTE_Shafer_MEA_acute_spike_number: CCTE's Neural Acute Assay for Total Number of Spikes, Shafer Lab (AID 2284008);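 for AC50: curve fitted for decrease in spike count so AC50 reflects inhibitors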
Method in brief: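 Read-out is the total spike count over 40 min, expressed as percent change from each well's own pre-treatment baseline and fitted in the loss direction against DMSO. Rat cortical neurons were exposed at 0.03-40 uM on DIV 13 or 15.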

[9] = CCTE_Shafer_MEA_acute_firing_rate_mean: CCTE's Neural Acute Assay for Mean Firing Rate, Shafer Lab (AID 2284009);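 note: analyzed for loss of signal so actives lower firing rate relative to DMSO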
Method in brief: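 Rat primary cortical neurons on 48-well MEA plates, dosed at 0.03-40 uM on DIV 13 or 15; 40 min spontaneous activity recorded at 37 C before and after compound. Spike rate per electrode averaged per well, expressed as percent change from baseline.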

[10] = CCTE_Shafer_MEA_acute_burst_number: CCTE's Neural Acute Assay for Single-Electrode Bursts, Shafer Lab (AID 2284013)
Method in brief: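 Primary rat cortical neurons on 16-electrode MEA wells, treated on DIV 13 or 15 with compound at 0.03-40 uM. Single-electrode burst count from 40-min recordings at 37 C before and after exposure; percent change from baseline per well, DMSO negative control.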

[11] = CCTE_Shafer_MEA_acute_burst_duration_mean: CCTE's Neural Acute Assay for Mean Burst Duration, Shafer Lab (AID 2284014);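 note: hits are decreases in mean burst duration relative to DMSO controls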
Method in brief: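 Rat primary cortical neurons on 48-well MEA, treated at DIV 13 or 15 with 0.03-40 uM in at least 3 wells. Value is percent change in mean burst duration, comparing 40 min recordings at 37 C before and during exposure.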

[12] = CCTE_Shafer_MEA_acute_interburst_interval_mean: CCTE's Neural Acute Assay for Mean Interburst Interval, Shafer Lab (AID 2284016);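 note: percent change of mean interburst interval versus each well's own pre-dose baseline; curves fitted for decrease in interburst interval relative to DMSO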
Method in brief: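 Percent change in mean single-electrode interburst interval was calculated per well from 40 min recordings before and after compound (0.03-40 uM). Recordings were made at 37 C on rat cortical cultures at DIV 13 or 15, with spikes detected at 8x rms threshold.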

[13] = CCTE_Shafer_MEA_acute_burst_percentage_std: CCTE's Neural Acute Assay for Standard Deviation of Burst Percentage, Shafer Lab (AID 2284018);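 note: fitted in the negative direction so actives lower burst percentage SD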
Method in brief: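 Rat primary cortical neurons on 48-well MEAs, DIV 13 or 15, 37 C. 40-min baseline then 40-min recording with compound (0.03-40 uM); well-level SD of per-electrode burst spike percentage, expressed as percent change from baseline.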

Measured: AC50

CCCCOC(=O)[C@@H](C)Oc1ccc(Oc2ccc(C(F)(F)F)cn2)cc1
inactive: [1] | [2] | [3] | [4] | [5] | [6] | [7]

CCCOC(=O)NCCCN(C)C
inactive: [5] | [6]

COc1c(Cl)ccc(Cl)c1C(=O)O
inactive: [5] | [6]

CCC(C)OC(=O)N1CCCCC1CCO (stereo not drawn)
inactive: [5] | [6]

CC(=O)[C@H]1CC[C@H]2[C@@H]3CCC4=CC(=O)CC[C@]4(C)[C@H]3CC[C@]12C
active: [1] 10.1 µM | [2] 13.4 µM
inactive: [3] | [4] | [5] | [6] | [7]

CCC(O)=C1C(=O)CC(C(=O)O)CC1=O (stereo not drawn)
inactive: [5] | [6]

COC(=O)c1ccccc1C(=O)O
not listed: [1] | [2] | [3] | [4]
inactive: all other assays above

C[C@]12C[C@H](O)[C@H]3[C@@H](CCC4=CC(=O)CC[C@@]43C)[C@@H]1CC[C@@H]2C(=O)CO
active: [1] 42 µM
inactive: [2] | [4] | [5] | [6] | [7]

CCCCCOC(=O)COc1cc(N2C(=O)C3=C(CCCC3)C2=O)c(F)cc1Cl
inactive: [5] | [6] | [7]

Oc1ccc(C(c2ccc(O)cc2)C(Cl)(Cl)Cl)cc1
inactive: [3] | [5] | [6] | [7] | [11]
active: [1] 18.8 µM | [2] 21.7 µM | [8] 4.04 µM | [9] 4.04 µM | [10] 2.22 µM | [12] 7.4 µM | [13] 20 µM

O=C(Nc1ccc([N+](=O)[O-])cc1Cl)c1cc(Cl)ccc1O
active: [1] 1.57 µM | [2] 0.928 µM | [3] 1.36 µM | [8] 0.115 µM | [9] 0.114 µM | [10] 0.0944 µM | [11] 0.621 µM | [12] 0.183 µM
inactive: [5] | [6] | [13]

CC(C)(C)[C@@H](O)[C@@H](Cc1ccc(Cl)cc1)n1cncn1
active: [11] 25.1 µM
not listed: [1] | [2] | [3] | [4]
inactive: all other assays above

c1ccc(Nc2ccccc2)cc1
inactive: [5] | [6]

C#CCOC(=O)[C@@H](C)Oc1ccc(Oc2ncc(Cl)cc2F)cc1
not listed: [1] | [2] | [3] | [4] | [7]
inactive: all other assays above

CCOC(=O)c1ccc(O)cc1
inactive: [5] | [6] | [7]

COC(=O)c1ccc(I)cc1S(=O)(=O)NC(=O)Nc1nc(C)nc(OC)n1
inactive: [5] | [6]

OB(O)O
not listed: [1] | [2] | [3] | [4]
inactive: all other assays above

CCCCCCC(C)OC(=O)COc1nc(F)c(Cl)c(N)c1Cl (stereo not drawn)
inactive: [5] | [6]
